S1P4 antagonist – human S1P4 receptor antagonism | AID 1510 | 220,000 compounds, 0.26% hits | inhibition, % at 4.98 µM | S1P4-expressing cells, antagonist mode, reporter read-out; in the data active means inhibition above about 29%;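 further: 0% = wells stimulated with agonist and 100% = vehicle wells without agonist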
p97 inhibitor – human p97 ATPase inhibition; P55072; recombinant p97 ATPase, Kinase-Glo ATP luminescence, 3 h; inhibition, % at 8 µM; 220,000 compounds, 0.42% hits; AID 1481; in the data active means inhibition above about 15%;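 further: 0% = DMSO vehicle and 100% = wells lacking enzyme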
UBC9 SUMO inh – SUMOylation inhibition | P63279 | HTRF SUMOylation assay, SAE1/SAE2 + UBC9, in vitro | inhibition, % at 35 µM | 290,000 compounds, 0.36% hits | AID 2006; in the data active means inhibition above about 50%, passing the limit was not always enough
Target sequence (P63279 whole entry, looked up): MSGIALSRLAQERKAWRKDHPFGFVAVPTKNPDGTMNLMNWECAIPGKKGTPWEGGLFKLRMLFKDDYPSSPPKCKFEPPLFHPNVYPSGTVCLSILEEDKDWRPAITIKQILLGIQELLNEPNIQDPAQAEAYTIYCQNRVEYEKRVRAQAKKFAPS
S1P4 ag – human S1P4 receptor agonism; S1P4-expressing cell line, agonist reporter assay; O95977; activation, % at 4.98 µM; 220,000 compounds, 0.35% hits; in the data active means activation above about 11%;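 further: 0% = DMSO vehicle and 100% = reference agonist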
Redox H2O2 prof – compounds producing H2O2 with reducing agent – biochemical, NIH compound library profiling, artefact control for MLSCN library redox annotation, primary screen; DTT-dependent redox cycling H2O2, phenol red/HRP absorbance; 100% = 100 µM peroxide control, 0% = buffer; activation, % at 10 µM; 200,000 compounds, 0.03% hits; AID 878;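 active means activation of at least 50% relative to the plate's high and low controls in the primary single-dose screen; inactive means activation below 50%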;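 further: compound incubated with DTT at 0.8 mM final as the reducing agent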
S1P3 antagonist – antagonists of human S1P3 receptor. CHO S1P3 NFAT-BLA reporter, FRET fluorescence, antagonist mode. Q99500. inhibition, % at 4.98 µM. 170,000 compounds, 0.27% hits. AID 485;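 active means inhibition above the plate cutoff, the mean inhibition of test wells on that plate plus 3 SD, cut at about 28% in these data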;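 further: cells challenged with S1P at its EC80 of 0.8 µM; blue over green emission ratio from cleaved BLA substrate after 4 h stimulation; 0% = S1P-stimulated wells and 100% = unstimulated DMSO-only wells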
Target sequence (Q99500 whole entry, looked up): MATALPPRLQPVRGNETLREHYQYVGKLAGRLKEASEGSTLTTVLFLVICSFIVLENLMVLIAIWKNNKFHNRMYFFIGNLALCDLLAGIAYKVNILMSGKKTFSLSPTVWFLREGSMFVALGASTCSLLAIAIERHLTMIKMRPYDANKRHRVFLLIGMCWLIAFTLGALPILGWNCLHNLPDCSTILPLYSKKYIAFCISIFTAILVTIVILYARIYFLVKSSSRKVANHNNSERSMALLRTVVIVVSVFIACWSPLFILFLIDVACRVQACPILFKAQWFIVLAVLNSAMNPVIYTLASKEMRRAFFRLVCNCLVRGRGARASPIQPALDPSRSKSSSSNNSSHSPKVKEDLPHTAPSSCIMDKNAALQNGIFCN
p97 confirm – human p97 ATPase inhibition, confirmation; inhibition, % at 8 µM; recombinant p97 ATPase, Kinase-Glo ATP luminescence; shares compounds with p97 inhibitor; 760 compounds, 44% hits; AID 1517;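 active means percent inhibition of p97 ATPase above a set limit, the primary screen's mean plus 3 SD, cut at about 15% in these data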;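 further: 0% = DMSO wells and 100% = wells lacking p97 protein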
* = called active by the depositor. In the library only some 1.1% were active in any assay of this set; here they are far more common.

How did COc1ccc(-c2nc3c4ccccc4ccn3c2C=O)cc1 do in these assays?
S1P4 antagonist: 3; p97 inhibitor: 15*; UBC9 SUMO inh: -5; S1P4 ag: -2; Redox H2O2 prof: 12; S1P3 antagonist: 10; p97 confirm: 3

What do the screens show for `O=C(Cc1nc2ccccc2[nH]1)N/N=C/c1ccccc1`?
S1P4 antagonist: -17; p97 inhibitor: 10; UBC9 SUMO inh: 5; S1P4 ag: 7; Redox H2O2 prof: 0; S1P3 antagonist: 2

What do the screens show for `Cc1ccc(N=C2NC(=O)/C(=C/c3cccn3C)S2)cc1C`?
S1P4 antagonist: -1; p97 inhibitor: -1; UBC9 SUMO inh: 15; S1P4 ag: 1; S1P3 antagonist: 4

How did CCOC(=O)c1sc2nc3c(SCCC#N)cc(C(=O)c4cc(F)ccc4O)cn3c(=O)c2c1C do in these assays?
S1P4 antagonist: -7; p97 inhibitor: 2; UBC9 SUMO inh: 29; S1P4 ag: 0; Redox H2O2 prof: 0; S1P3 antagonist: -4

Results for Cc1[nH][nH]c(=O)c1C(c1c(C)[nH][nH]c1=O)c1cn(Cc2ccc(Cl)c(Cl)c2)c2ccccc12 ?
S1P4 antagonist: -4; p97 inhibitor: 42*; UBC9 SUMO inh: 42; S1P4 ag: -1; Redox H2O2 prof: 0; S1P3 antagonist: -20; p97 confirm: 2

What do the screens show for `CNC(=O)Cn1nc(-c2ccc(Cl)cc2)c2ccccc2c1=O`?
UBC9 SUMO inh: -2

What do the screens show for `Cc1cc(NC(=O)c2ccc3c(c2)OCCO3)ccc1NC(=O)c1cc2ccccc2o1`?
S1P4 antagonist: -2; p97 inhibitor: 16*; UBC9 SUMO inh: 23; S1P4 ag: 2; Redox H2O2 prof: 0; S1P3 antagonist: 11; p97 confirm: 15*

How did S=C(Nc1ccc2nc(-c3ccccn3)c(-c3ccccn3)nc2c1)N1CCCCCC1 do in these assays?
S1P4 antagonist: 1; p97 inhibitor: -2; UBC9 SUMO inh: 46; S1P4 ag: 0; Redox H2O2 prof: 0; S1P3 antagonist: 3

Results for C=CC[n+]1c(-c2ccc(OC)cc2)csc1NNC(=O)Nc1ccccc1 ?
S1P4 antagonist: -11; p97 inhibitor: 17*; UBC9 SUMO inh: -1; S1P4 ag: 3; Redox H2O2 prof: 0; p97 confirm: 1

How did CCCc1cc2c(cc1NC(=O)c1ccco1)OCO2 do in these assays?
S1P4 antagonist: -9; p97 inhibitor: -4; UBC9 SUMO inh: 12; S1P4 ag: 4; Redox H2O2 prof: -1; S1P3 antagonist: -7

Results for O=S(=O)(O/N=C1\CCCc2ccccc21)c1ccccc1 ?
S1P4 antagonist: -11; p97 inhibitor: 1; UBC9 SUMO inh: 18; S1P4 ag: 1; Redox H2O2 prof: 0

How did CCOC(=O)N1CCC(N2C(=O)c3ccc(C(=O)O)cc3C2=O)CC1 do in these assays?
S1P4 antagonist: 9; p97 inhibitor: 0; UBC9 SUMO inh: 8; S1P4 ag: 1; Redox H2O2 prof: 0; S1P3 antagonist: -34

How did CCCCOc1ccc(C(=O)NCC(=O)NC2CCN(Cc3ccccc3)CC2)cc1 do in these assays?
UBC9 SUMO inh: -6

How did CC(C)(CO)CNC(=O)CCc1nnc(-c2ccc(-c3ccccc3)cc2)o1 do in these assays?
UBC9 SUMO inh: -7

What do the screens show for `O=C(Nc1cccc2nsnc12)c1ccc(-c2cccc(Cl)c2)o1`?
S1P4 antagonist: -4; p97 inhibitor: 18*; UBC9 SUMO inh: 60*; S1P4 ag: 0; Redox H2O2 prof: 1; p97 confirm: 5

What do the screens show for `COc1cc2[nH]c(Cl)c([N+](=O)[O-])c2cc1OC`?
S1P4 antagonist: 20; p97 inhibitor: 17*; UBC9 SUMO inh: -1; S1P4 ag: -1; S1P3 antagonist: -15; p97 confirm: 6

What do the screens show for `CCn1c(-c2ccccc2)c(C(=O)CCl)c2ccccc21`?
S1P4 antagonist: 9; p97 inhibitor: 32*; UBC9 SUMO inh: 11; S1P4 ag: 1; Redox H2O2 prof: 0; S1P3 antagonist: -6; p97 confirm: 36*

Results for O=C1CC(=O)N(c2cccc(F)c2)N1 ?
S1P4 antagonist: 7; p97 inhibitor: 22*; UBC9 SUMO inh: 4; S1P4 ag: 1; Redox H2O2 prof: 0; S1P3 antagonist: -4; p97 confirm: 9

Results for CCOC(=O)C1=C(c2ccccc2)NC(N)=NC1c1ccc(OCc2ccc(C(=O)OC)cc2)cc1 (configuration not stated) ?
S1P4 antagonist: 6; p97 inhibitor: 33*; UBC9 SUMO inh: -49; S1P4 ag: 0; S1P3 antagonist: -11; p97 confirm: 35*

How did Cc1ccc(C(=O)NC(=C(Cl)Cl)S(=O)(=O)c2ccc(Cl)cc2)cc1 do in these assays?
S1P4 antagonist: -18; p97 inhibitor: 17*; UBC9 SUMO inh: 3; S1P4 ag: 2; Redox H2O2 prof: 1; S1P3 antagonist: -3; p97 confirm: 23*

How did COc1ccc(S(=O)(=O)N2CCC(C(=O)NCCc3ccccc3)CC2)cc1 do in these assays?
UBC9 SUMO inh: -1

Results for CCn1c(SCC(=O)N/N=C(/C)c2ccncc2)nc2ccccc21 ?
S1P4 antagonist: 1; p97 inhibitor: 5; UBC9 SUMO inh: 26; S1P4 ag: 1; S1P3 antagonist: -7

Results for Cc1cc(Nc2ccccc2)nc(-c2ccccc2O)n1 ?
S1P4 antagonist: -7; p97 inhibitor: 25*; UBC9 SUMO inh: 0; S1P4 ag: -3; Redox H2O2 prof: 0; S1P3 antagonist: 31; p97 confirm: 40*

How did CCOC(=O)N1CCN=C1SCc1ccc(C(F)(F)F)cc1 do in these assays?
S1P4 antagonist: 5; p97 inhibitor: 1; UBC9 SUMO inh: -4; S1P4 ag: 0; Redox H2O2 prof: 0; S1P3 antagonist: 8

What do the screens show for `COc1ccccc1-c1nnc(Sc2nc([N+](=O)[O-])nn2C)o1`?
S1P4 antagonist: 7; p97 inhibitor: 16*; UBC9 SUMO inh: 3; S1P4 ag: 1; Redox H2O2 prof: 0; p97 confirm: 24*

What do the screens show for `COc1ccc(Cl)cc1NC(=O)CN(C)CC(=O)Nc1ccc(C)cc1Br`?
S1P4 antagonist: -6; p97 inhibitor: -2; UBC9 SUMO inh: -7; S1P4 ag: 2; Redox H2O2 prof: 1; S1P3 antagonist: -14

Results for O=C(Nc1nnc(-c2ccccc2F)s1)Nc1ccccc1F ?
S1P4 antagonist: 0; p97 inhibitor: 3; UBC9 SUMO inh: 10; S1P4 ag: 1; Redox H2O2 prof: 0; S1P3 antagonist: 10

Compound activity: PubChem BioAssay, several laboratories
